In the supplement of paper PMC7801607:

Test system: Plasmodium berghei ANKA liver stage in HepG2-A16-CD81
Experiment: % inhibition of liver stage parasite viability (luciferase); higher = more inhibition
Conditions: 5 µM; 48 h
Method: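 Single-concentration screen of the MMV Pandemic Response Box. P. falciparum NF54 asexual blood stages: pLDH assay, 72 h at 37 °C, 2 and 20 µM, n=2. Stage IV/V gametocytes (NF54): luciferase reporter (NF54-Pfs16-GFP-Luc, 48 h), ATP bioluminescence (24 h) and PrestoBlue (48 h) at 1 and 5 µM, n=1. P. berghei liver stage (luciferase in HepG2-A16-CD81, 48 h post infection) at 5 µM, n=4. All normalised to DMSO and kill controls as % inhibition.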

Row | Structure (SMILES) | % inhibition of liver stage parasite viability [%]
1 | CC(C)(C)c1ccc(C(Cn2cccc(C(F)(F)F)c2=O)NC2Cc3ccccc3C2)cc1 (stereo not given) | 2.01
2 | C[C@H]1COc2c(N3CCN(C)CC3)c(F)cc3c(=O)c(C(=O)O)cn1c23 | 11.6
3 | NCc1ccc(S(N)(=O)=O)cc1 | 19.8
4 | Cc1[nH]c2ccccc2c1CCNCc1ccc(/C=C/C(=O)NO)cc1 | 72.8
5 | COc1ccccc1NC(=O)c1ccccc1Sc1ccc([N+](=O)[O-])cc1 | 27
6 | COc1cc(C)c2c(Oc3cccc(C(F)(F)F)c3)c(OC)cc(NC(C)CCCN)c2n1 (stereo not given) | 38.2
7 | CC[C@@H](CO)NCCN[C@@H](CC)CO | 32.9
8 | O=S(=O)(Nc1ccccc1)c1ccc(NC(=S)Nc2ccccc2)cc1 | 25.7
9 | Cc1nc2ccc(Oc3ccccc3)cc2c2c1CCN2CCc1ccccc1 | 27
10 | O=C(/C=C/n1cnc(-c2cc(C(F)(F)F)cc(C(F)(F)F)c2)n1)NNc1cnccn1 | 11.6
11 | CCn1cc(C(=O)O)c(=O)c2cc(F)c(N3CCNC(C)C3)c(F)c21 (stereo not given) | 22.1
12 | CCCNc1ccc(S(=O)(=O)Nc2cc(C)on2)cc1 | 32.4
13 | Cc1cc(CCOc2c(C)cc(-c3nnn(C)n3)cc2C)on1 | 33.8
14 | Oc1cccc(C(Nc2nccs2)c2ccc3cccnc3c2O)c1 (stereo not given) | 20.6
15 | COc1ccc(SCC(=O)N2c3ccccc3Sc3ccccc32)cc1 | 31.1
16 | O=c1cc(Nc2ccc3ccccc3c2)[nH]c(=O)[nH]1 | 39.9
17 | CC1(C)Cc2c(C#N)c(SCCc3ccccc3)nc(N3CCOCC3)c2CO1 | 18.8
18 | CCC(CC)[C@H](NC(C)=O)[C@@H]1[C@H](O)[C@@H](C(=O)O)C[C@H]1NC(=N)N | 24.4
19 | COc1ccc(C[C@@H](C)[C@@H](C)Cc2ccc(OC)c(OC)c2)cc1OC | 4.88
20 | CCCCCCC1c2ccc(O)cc2Oc2cc(O)ccc21 | 42.4

Row | Structure (SMILES) | % inhibition of liver stage parasite viability [%]
21 | Cc1ccc(NC(=O)c2ccc(CN3CCN(C)CC3)cc2)cc1Nc1nccc(-c2cccnc2)n1 | 8.45
22 | Cc1oncc1C(=O)Nc1ccc(C(F)(F)F)cc1 | -59.9
23 | CC(C)(C)c1ccc(Oc2ccc(N)cc2)cc1 | 54.4
24 | O=C(O)c1sccc1S(=O)(=O)n1ccc2cc(Br)ccc21 | 8.54
25 | O=c1oc2ccc(Br)cc2cc1CSc1ncc[nH]1 | -13.1
26 | O=C(NCc1ccc2c3c(cccc13)C(=O)N2)c1cccs1 | 17.9
27 | Cc1nc(N(C)C(=O)Cc2ccc(-c3ccccn3)cc2)sc1S(N)(=O)=O | 24.8
28 | Cc1nc(-c2ccc(C3N(C)c4ccc(F)cc4C(=O)N3c3ccccc3)s2)cs1 (stereo not given) | 31.9
29 | CCC(C)(C)c1ccc(CC(C)CN2C[C@@H](C)O[C@@H](C)C2)cc1 (stereo not given in full) | 40.5
30 | O=C(Nc1ccc(N2CCN(C(=O)c3ccccc3)CC2)cc1)c1ccc2c(c1)OCO2 | 33.5
31 | CCc1cc(CCCOc2c(C)cc(-c3noc(C(F)(F)F)n3)cc2C)on1 | 28.7
32 | CCc1c(OCC2CCC2)c2cc(F)ccc2[nH]c1=O | 12.7
33 | OB1OCc2cc(Cl)ccc21 | 23.6
34 | CCCCSc1nc(N)c2[nH]c(=O)c(=O)n(Cc3ccccc3)c2n1 | -9.6
35 | CC(C)CCN1C(=O)C(C2=NS(=O)(=O)c3cc(NS(C)(=O)=O)ccc3N2)=C(O)[C@@H]2[C@H]3CC[C@H](C3)[C@@H]21 | 47.3
36 | Cc1nc(Nc2ccc(F)cc2)nc(N2CCc3ccccc3C2C)c1C (stereo not given) | 52.5
37 | FC(F)(F)c1cc(C(F)(F)F)c2ccc3nc(-c4nnco4)cn3c2n1 | 17.6
38 | O=c1cc(NCCCN[C@@H]2CCOc3c(Br)cc(Br)cc32)[nH]c2ccsc12 | 74.7
39 | O=S(=O)(NCB(O)O)c1ccc(-c2nnn[nH]2)cc1C(F)(F)F | 29.3
40 | Nc1nnnn1CCOc1c2[nH]c3ccc(Cl)cc3c2cc2c1[nH]c1ccc(Cl)cc12 | 24.1
